A selection: hits, their analogues and other compounds. The true share with any hit is near 1.6%.
KCNQ2 block: rat KCNQ2 potassium channel inhibitors, primary screen, cell-based, CHO-K1, FluxOR thallium flux, B-score; Potassium voltage-gated channel subfamily KQT member 2 (Rattus norvegicus), O88943; 20 min; hits give low values; B-score at 10 µM; hit rate 1.1% among 310,000;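 active = fluorescence ratio B-score at most minus 3 library SDs, with starting brightness B-score within 2 library SDs, cut at about -5.5 in these data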
KCNQ2 pot: potentiators of rat KCNQ2 potassium channel; Potassium voltage-gated channel subfamily KQT member 2 (Rattus norvegicus), O88943; CHO-K1 KCNQ2, FluxOR thallium flux fluorescence; hits give high values; B-score at 10 µM; hit rate 0.54% among 310,000; AID 2239, 2010;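 active = fluorescence ratio B-score at least 3 SD of library B-scores, with initial fluorescence B-score within 3 of them, cut at about 5.3 in these data; same plate scores as AID 2156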;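 also: B-score of peak minus minimum over baseline fluorescence ratio after K+ and Tl+ stimulus; positive B-score means potentiation of KCNQ2 with more thallium influx and brighter signal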
Kir21 confirm: mouse Kir2.1 channel blockers, retest, confirmation, cell-based, FluxOR thallium flux, duplicate; AID 2032, 2009; hit rate 41% among 2,300; Tl flux remaining, % of negative control (hits give low values), % at 10 µM; Kir2.1-expressing cells, FluxOR thallium flux fluorescence; hits give low values; shares compounds with KCNQ2 pot;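 active = Primary-screen hit whose thallium flux fell at least 3 control SD below untreated wells in both duplicates, with normal baseline fluorescence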
HEK293 Tl flux: counter-screen for Kir2.1 inhibitors: effect in parental HEK293 cells; shares compounds with KCNQ2 pot; FluxOR signal as % of negative control (100 = no effect), % at 10 µM; FluxOR thallium flux fluorescence; 0% = unstimulated blank wells; hit rate 19% among 2,300;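 active = dye signal at least 3 control SD above or below untreated wells in both duplicates, raw fluorescence within 3, either direction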;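 also: percent is based on the flux ratio of peak minus minimum fluorescence over baseline F0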
CHO-K1 ctr: nonspecific thallium flux increase in parental CHO-K1, confirmation, counter-screen for KCNQ2 potentiator project, cell-based, FluxOR thallium flux, duplicate. shares compounds with KCNQ2 pot. parental CHO-K1 cells, FluxOR thallium flux fluorescence; zero = vehicle mean+3SD, 100% = vehicle-minus-blank window. activity increase over 3SD of controls, % at 10 µM. hit rate 43% among 1,200. AID 2282, 2010;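 active = signal rise of at least 3 SD above the untreated control mean, in both duplicate wells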;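 also: counter screen of KCNQ2 potentiator hits so any rise reflects channel-independent effects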
KCNQ1 pot spec: human KCNQ1 channel potentiation off-target, confirmation, selectivity assay for KCNQ2 potentiator project, cell-based, CHO, FluxOR thallium flux. shares compounds with KCNQ2 pot. activation over 3SD threshold, % at 10 µM. CHO KCNQ1 stable, FluxOR thallium flux fluorescence; beyond 3SD, as % of vehicle-control signal. hit rate 28% among 1,200;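 active = fluorescence ratio rise of at least 3 SD of vehicle wells above their mean, in both replicate wells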
KCNQ2 pot confirm: rat KCNQ2 channel potentiators, confirmation, cell-based, CHO, FluxOR thallium flux, duplicate; shares compounds with KCNQ2 pot; CHO-KCNQ2 cells, FluxOR thallium flux fluorescence; potentiation, less the hit threshold, % at 10 µM; hit rate 68% among 1,200; AID 2287, 2010;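 active = fluorescence ratio rising 3 SD or more over the vehicle control mean in both replicates, plus primary screen hit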;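 also: peak minus minimum thallium fluorescence divided by baseline after K/Tl stimulus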
Kir2-1 sel: mouse Kir2.1 channel activation off-target, confirmation, selectivity assay for KCNQ2 potentiator project, cell-based, HEK293, FluxOR thallium flux; activity over 3SD threshold, % at 10 µM; HEK293 Kir2.1, FluxOR thallium flux fluorescence; hit rate 2% among 1,200; shares compounds with KCNQ2 pot;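 active = fluorescence ratio rise of at least 3 SD above the vehicle-control mean, seen in both replicates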
KCNQ2 W236L MoA: potentiators of retigabine-insensitive KCNQ2 W236L, mechanism study for KCNQ2 potentiator project, cell-based, rat KCNQ2 W236L, CHO, automated patch clamp; shares compounds with KCNQ2 pot; automated patch clamp current; current increase over 3SD of negative controls (%), hits give high values, % at 25 µM; hit rate 10% among 940;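 active = current increase at least 3 SD of the untreated controls above them in both duplicate recordings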
Target sequence (O88943 whole entry W236L, looked up): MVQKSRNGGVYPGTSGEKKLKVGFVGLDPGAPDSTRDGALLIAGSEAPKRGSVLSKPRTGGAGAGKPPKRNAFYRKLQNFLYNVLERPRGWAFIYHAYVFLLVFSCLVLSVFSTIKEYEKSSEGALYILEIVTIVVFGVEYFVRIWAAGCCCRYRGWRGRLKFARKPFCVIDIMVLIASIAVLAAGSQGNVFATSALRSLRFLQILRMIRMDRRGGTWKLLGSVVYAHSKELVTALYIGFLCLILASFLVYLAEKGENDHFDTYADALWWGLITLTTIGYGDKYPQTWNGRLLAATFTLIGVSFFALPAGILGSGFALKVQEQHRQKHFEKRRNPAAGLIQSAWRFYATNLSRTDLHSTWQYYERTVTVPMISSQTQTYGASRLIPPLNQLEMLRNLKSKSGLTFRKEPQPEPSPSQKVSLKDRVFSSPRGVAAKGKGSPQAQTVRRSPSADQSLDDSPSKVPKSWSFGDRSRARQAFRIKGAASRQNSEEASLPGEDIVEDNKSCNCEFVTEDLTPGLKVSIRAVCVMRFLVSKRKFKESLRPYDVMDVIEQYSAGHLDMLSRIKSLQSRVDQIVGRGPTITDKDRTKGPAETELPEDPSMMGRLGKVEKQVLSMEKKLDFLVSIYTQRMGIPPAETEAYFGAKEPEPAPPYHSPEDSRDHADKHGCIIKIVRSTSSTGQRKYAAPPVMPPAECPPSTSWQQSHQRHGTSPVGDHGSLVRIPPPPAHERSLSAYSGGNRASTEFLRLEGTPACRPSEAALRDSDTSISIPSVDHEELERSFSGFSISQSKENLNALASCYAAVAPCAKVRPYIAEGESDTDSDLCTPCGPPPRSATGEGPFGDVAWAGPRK
Large screens that a line does not name were inactive (follow-up assays come after a bar, where shown).

O=C(CN1CCN(S(=O)(=O)c2ccc(F)cc2)CC1)NC1CCCC1	none
O=C(NC(=S)N1CCCCCC1)c1ccc(Cl)cc1Cl	KCNQ2 pot 9.1 | Kir21 confirm inactive | HEK293 Tl flux 238% | CHO-K1 ctr 27 | KCNQ1 pot spec 6.1 | KCNQ2 pot confirm 12 | Kir2-1 sel inactive | KCNQ2 W236L MoA inactive
O=C(Cn1c(C(F)(F)F)nc2ccccc21)N=Nc1c(O)[nH]c2ccc(Br)cc12	none
O=C(CSc1nnc(CNC(=O)c2ccco2)o1)Nc1ccccc1F	none
O=C(NC(=S)N1CCc2ccccc21)c1ccc(Br)o1	KCNQ2 pot 9.8 | Kir21 confirm inactive | HEK293 Tl flux 399% | CHO-K1 ctr inactive | KCNQ1 pot spec 48 | KCNQ2 pot confirm 75 | Kir2-1 sel inactive | KCNQ2 W236L MoA inactive
O=C(OCc1ccc([N+](=O)[O-])cc1)c1ccc(N2CCCC2)c([N+](=O)[O-])c1	none (no result: KCNQ2 pot)
Cn1c(=O)c2c(ncn2CC(=O)N2CCN(C(=O)c3ccco3)CC2)n(C)c1=O	none
S=C(NCc1ccccc1)NCc1cccc(Cl)c1	none (no result: KCNQ2 pot)
Cc1ccc2nc(NC(=S)NC(=O)c3ccco3)sc2c1	KCNQ2 pot 12 | Kir21 confirm inactive | HEK293 Tl flux 228.0%
Cc1c(NC(=O)COC(=O)c2ccc(S(=O)(=O)N3CCOCC3)cc2)c(=O)n(-c2ccccc2)n1C	none (no result: KCNQ2 pot)
COC(=O)C1=C(C)N(Cc2ccccc2)C(=NCC(C)C)N[C@H]1c1ccccc1	none (no result: KCNQ2 pot) | Kir21 confirm inactive | HEK293 Tl flux inactive
C/C(=C\C(=O)c1ccccc1)NNC(=O)c1ccc(Cl)cc1	KCNQ2 pot 18 | Kir21 confirm inactive | HEK293 Tl flux inactive | CHO-K1 ctr inactive | KCNQ1 pot spec inactive | KCNQ2 pot confirm inactive | Kir2-1 sel inactive | KCNQ2 W236L MoA inactive
CC(C)(C)c1cc(C(=O)NNC(=O)c2ccc(Cl)cc2)no1	KCNQ2 pot 9.1 | Kir21 confirm inactive | HEK293 Tl flux 266% | CHO-K1 ctr 1.4 | KCNQ1 pot spec 88 | KCNQ2 pot confirm 5.3 | Kir2-1 sel inactive | KCNQ2 W236L MoA inactive
O=C(NNC(=S)NC(=O)c1ccc(Br)cc1)c1ccc([N+](=O)[O-])cc1	none
CC[n+]1ccc(C(=O)NCc2ccccc2)cc1	none
Cc1ccc(/C=C/C(=O)C2C(=O)c3ccccc3C2=O)cc1	KCNQ2 pot 7.26 | Kir21 confirm inactive | HEK293 Tl flux 146.0% | CHO-K1 ctr inactive | KCNQ1 pot spec inactive | KCNQ2 pot confirm inactive | Kir2-1 sel inactive | KCNQ2 W236L MoA inactive
CCOC(=O)CCNC(=O)c1ccc2nc(C3CCCCC3)oc2c1	none
CCNC(=O)CSc1nnc(-c2cccc(S(=O)(=O)N(CC)CC)c2)n1CCc1ccccc1	none (no result: KCNQ2 pot)
CN1CCN(S(=O)(=O)c2ccc(N(C)Cc3ccc(OC(F)F)cc3)c([N+](=O)[O-])c2)CC1	none
O=C(O)CC1(O)C(=O)N(Cc2ccccc2)c2ccccc21 (stereo not given)	none
O=C(NCc1ccccn1)C1(C(F)(F)F)C/C(=C\CCO)CCCO1 (stereo not given)	none
Cc1cccc(Cn2nc(C)cc2NC(=O)CCCn2ccc([N+](=O)[O-])n2)c1	none (no result: KCNQ2 pot)
CC(=O)NCCc1c[nH]c2ccc(OCC(O)CNC(C)(C)C)cc12 (stereo not given)	none
COC(=O)N1c2ccccc2C=Cc2ccccc21	none (no result: KCNQ2 pot)
CC(C)(C)OC(=O)NCCc1nnc(SCC(=O)c2ccc(Cl)cc2)o1	none (no result: KCNQ2 pot)
CCCCCn1c(=S)[nH]c2ncccc2c1=O	none
COc1ccc(C)cc1Nc1c2c(nc3ccccc13)CCC2	none | Kir21 confirm inactive | HEK293 Tl flux inactive
S=C(NCc1ccccc1)Nc1nccs1	KCNQ2 pot 8.97 | Kir21 confirm inactive | HEK293 Tl flux inactive | CHO-K1 ctr 26.0 | KCNQ1 pot spec inactive | KCNQ2 pot confirm inactive | Kir2-1 sel inactive
O=C(CN1CCCc2ccccc21)NCCc1ccc(F)cc1	none (no result: KCNQ2 pot) | Kir21 confirm 46% | HEK293 Tl flux inactive
O=c1c2cc(NC(=S)NCc3cccnc3)ccc2nc2n1CCCCC2	none
Cc1c(Cc2ccccc2)c(=O)oc2cc(OC(C)C(=O)NCC3CCC(C(=O)O)CC3)c(Cl)cc12 (stereo not given)	none
O=C(O)c1cc(NC(=O)c2ccc(Cl)c([N+](=O)[O-])c2)cc(C(=O)O)c1	none
NC(=O)C1CCN(C(=O)c2ccc3c(=O)n(Cc4ccco4)c(SCc4ccc([N+](=O)[O-])cc4)nc3c2)CC1	none (no result: KCNQ2 pot)
Cc1ccc(C)c(C(C)NC(=O)c2ccc(Br)o2)c1 (stereo not given)	none (no result: KCNQ2 pot)
Cc1ccc(N2C(=O)N3[C@H](c4ccc(F)cc4)[C@@H]4C(=O)N(C5CCCCC5)C(=O)[C@@H]4[C@]3(Cc3ccccc3)C2=O)cc1	none
CCOC(=O)C1=C(C)NC(SC)=C(C#N)C1CC(C)C (stereo not given)	none (no result: KCNQ2 pot) | Kir21 confirm 74% | HEK293 Tl flux inactive
COc1ccc(CNC(=O)C(C#N)c2nc3ccccc3nc2N2CCCC2)cc1 (stereo not given)	none (no result: KCNQ2 pot)
CCCCCCCn1c(=N)n(CC(=O)c2ccco2)c2ccccc21	none | Kir21 confirm 55.5% | HEK293 Tl flux inactive
CC(C)(C)CC(=O)Nc1ccc(Nc2ccccc2)cc1	KCNQ2 pot 6.3 | Kir21 confirm inactive | HEK293 Tl flux inactive | CHO-K1 ctr 133 | KCNQ1 pot spec inactive | KCNQ2 pot confirm 16 | Kir2-1 sel inactive | KCNQ2 W236L MoA inactive
CCN(CC)CCCNc1ccc(-c2nnc(-c3ccc(OCC(C)C)cc3)o2)cn1	KCNQ2 block -7.3 | Kir21 confirm 65% | HEK293 Tl flux inactive

Bioassay records from PubChem.
